# Results filed as inconclusive are left out. A call without a number means that no potency is given here. Active and inactive are the calls of the source. Unless noted, calls come from the whole dose curve; as a rule, active = well fitted curve in the direction sought with a large enough effect in the repeat runs; inconclusive = weak or mixed curves; inactive = no such curve, though single readings can be large; an effect the other way counts as inactive or inconclusive.
# Experiments:
# [1] = qHTS assay to identify small molecule agonists of the estrogen receptor alpha (ER-alpha) signaling pathway in the presence of an antagonist - cell viability counter screen (AID 1259386);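 note: cells exposed to compounds for 22 h at 37 °C before the viability read; nearly all actives have a fitted effect of over 30% in size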; note: potency is the fitted concentration of half-maximal effect
# How it was run: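 VM7Luc4E2 cells (endogenous full-length ER-alpha, 4×ERE-luciferase) were held 5 days in phenol red-free medium with 10% charcoal-stripped FBS, plated, then given 10.0nM ICI-182,780 and compounds at 15 concentrations for 22hr at 37C; viability read by CellTiter-Fluor fluorescence.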
# [2] = qHTS assay to identify small molecule antagonists of the progesterone receptor (PR) signaling pathway - cell viability counter screen (AID 1346798); note: nearly all actives have a fitted effect of over 50% in size; note: potency is the fitted concentration of half-maximal effect
# How it was run: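 ATP content as viability readout: CellTiter-Glo luminescence, 30 min room temperature, in PR-UAS-bla HEK293T cells after 16 hr compound/R5020 treatment at 37C and 5% CO2.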
# [3] = qHTS assay to identify small molecule agonists of the progesterone receptor (PR) signaling pathway - cell viability counter screen (AID 1346799; calls by dose curve; note: nearly all actives have a fitted effect of over 45% in size; note: potency is the fitted concentration of half-maximal effect)
# How it was run: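 Cytotoxicity in PR-bla HEK293T cells: 16 h compound, 37C; CellTiter-Glo added post-FRET read; luminescence after 30 min RT.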
# [4] = qHTS assay to identify small molecule antagonists of the TGF-beta/Smad signaling pathway - cell viability counter screen (AID 1346824); note: nearly all actives have a fitted effect of over 50% in size; note: potency is the fitted concentration of half-maximal effect
# How it was run: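 Cytotoxicity counter-screen run in the same wells as the beta-lactamase Smad reporter read: CellTiter-Glo luminescence after 30 min at room temperature. HEK 293T SBE-bla cells had 5 hr compound exposure at 37 C with TGF-beta1 (0.25 ng/mL stock).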
# [5] = qHTS assay to identify small molecule agonists of the TGF-beta/Smad signaling pathway - cell viability counter screen (AID 1346829); note: nearly all actives have a fitted effect of over 45% in size; note: potency is the fitted concentration of half-maximal effect
# How it was run: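 HEK 293T SBE-bla line, 5 hr compound exposure at 37 C, multiplexed CellTiter-Glo viability read by luminescence.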
# [6] = qHTS assay to identify small molecule agonists of the TGF-beta/Smad signaling pathway (AID 1346859; active = well fitted activation curve with a large enough effect in the signal ratio in the repeat runs, not every such curve was filed as active; the % refers to the signal ratio; note: series mostly up to about 77 µM)
# How it was run: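 Stable Smad binding element-beta-lactamase HEK 293T cells; 5 hr compound exposure at 37 C under 5% CO2; 2 hr room-temperature substrate step; fluorescence excited at 405 nm, collected at 460 nm and 530 nm.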
# [7] = target: Thyrotropin-releasing hormone receptor (Homo sapiens) (UniProt P34981); test: qHTS assay to identify small molecule antagonists of the thyrotropin-releasing hormone receptor (TRHR) signaling pathway (AID 1346877; active = well fitted inhibition curve with a large enough effect in the repeat runs, not every such curve was filed as active; note: series mostly up to about 51 µM)
# How it was run: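 TRHR-expressing HEK293 cells were seeded, cultured 18 h at 37 °C, then loaded with calcium dye for 2 h. Compounds were pre-incubated 5 min at room temperature before 1 nM TRH (final) was added, and kinetic fluorescence was recorded for 3 min.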
# [8] = target: Thyrotropin-releasing hormone receptor (Homo sapiens) (UniProt P34981); test: qHTS assay to identify small molecule agonists of the thyrotropin-releasing hormone receptor (TRHR) signaling pathway (AID 1346891; calls by dose curve; note: series mostly up to about 58 µM)
# How it was run: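 In 1536-format, 1500 TRHR-Hek293 cells per well grew 18 h, took up calcium dye for 2 h at 37 °C, received compound, and were read kinetically; 15-point titrations, triplicates.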
# [9] = target: Progesterone receptor (Homo sapiens) (UniProt P06401); test: qHTS assay to identify small molecule agonists of the progesterone receptor (PR) signaling pathway (AID 1346784; calls by dose curve; note: nearly all actives have a fitted effect of over 30% in size)
# How it was run: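 Using charcoal-stripped serum (2%) to limit endogenous steroids, PR-UAS-bla HEK 293T cells received compounds for 16 hr at 37C after 6 hr plating; beta-lactamase FRET fluorescence was recorded following 2 hr substrate loading at room temperature.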
# [10] = target: Progesterone receptor (Homo sapiens) (UniProt P06401); test: qHTS assay to identify small molecule antagonists of the progesterone receptor (PR) signaling pathway (AID 1346795; active = well fitted inhibition curve with a large enough effect in the signal ratio in the repeat runs, not every such curve was filed as active; the % refers to the signal ratio; note: potency is the fitted concentration of half-maximal effect)
# How it was run: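 Inhibition of R5020-induced (1 nM final) beta-lactamase reporter signal in PR-UAS-bla HEK293T cells was scored by FRET fluorescence after overnight (16 hr) compound treatment.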
# Sequence of Progesterone receptor (Homo sapiens) (P06401 whole entry, looked up): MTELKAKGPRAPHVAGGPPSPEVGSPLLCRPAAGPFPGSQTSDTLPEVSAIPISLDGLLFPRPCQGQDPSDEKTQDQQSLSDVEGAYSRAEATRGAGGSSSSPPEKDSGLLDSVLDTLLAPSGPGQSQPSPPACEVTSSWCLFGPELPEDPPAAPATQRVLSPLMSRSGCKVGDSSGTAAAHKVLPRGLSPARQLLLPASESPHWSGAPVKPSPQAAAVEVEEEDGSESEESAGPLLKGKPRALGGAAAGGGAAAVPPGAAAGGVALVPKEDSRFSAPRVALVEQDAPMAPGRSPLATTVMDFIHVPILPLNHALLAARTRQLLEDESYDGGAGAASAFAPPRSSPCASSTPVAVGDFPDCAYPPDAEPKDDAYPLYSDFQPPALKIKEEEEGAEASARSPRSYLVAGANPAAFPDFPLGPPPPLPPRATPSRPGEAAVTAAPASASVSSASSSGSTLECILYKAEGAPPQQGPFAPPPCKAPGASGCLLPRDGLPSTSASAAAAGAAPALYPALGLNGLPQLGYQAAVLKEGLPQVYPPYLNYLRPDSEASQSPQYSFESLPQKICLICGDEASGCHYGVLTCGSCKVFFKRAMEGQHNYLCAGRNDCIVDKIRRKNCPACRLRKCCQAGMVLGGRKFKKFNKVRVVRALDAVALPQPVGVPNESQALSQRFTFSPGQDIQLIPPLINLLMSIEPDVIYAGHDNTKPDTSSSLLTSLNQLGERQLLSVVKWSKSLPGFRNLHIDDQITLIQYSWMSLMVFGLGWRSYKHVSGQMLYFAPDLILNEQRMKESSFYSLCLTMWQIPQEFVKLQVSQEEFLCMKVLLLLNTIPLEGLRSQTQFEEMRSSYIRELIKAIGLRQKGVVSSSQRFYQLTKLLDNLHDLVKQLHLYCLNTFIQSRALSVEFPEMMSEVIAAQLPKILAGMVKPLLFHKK
# Sequence of Thyrotropin-releasing hormone receptor (Homo sapiens) (P34981 whole entry, looked up): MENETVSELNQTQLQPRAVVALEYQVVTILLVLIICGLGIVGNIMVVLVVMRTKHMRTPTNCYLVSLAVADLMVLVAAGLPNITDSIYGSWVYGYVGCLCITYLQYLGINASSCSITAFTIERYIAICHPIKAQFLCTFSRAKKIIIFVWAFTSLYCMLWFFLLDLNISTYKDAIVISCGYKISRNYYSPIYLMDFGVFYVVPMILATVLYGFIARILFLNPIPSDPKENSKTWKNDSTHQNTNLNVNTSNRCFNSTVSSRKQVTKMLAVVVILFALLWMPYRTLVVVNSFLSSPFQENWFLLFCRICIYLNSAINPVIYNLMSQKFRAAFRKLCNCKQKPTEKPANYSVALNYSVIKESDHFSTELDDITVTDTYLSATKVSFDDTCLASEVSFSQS
Structure (SMILES),Potency [1],Potency [2],Potency [3],Potency [4],Potency [5],Potency [6],Potency [7],Potency [8],Potency [9],Potency [10]
CN(C/C=C/C#CC(C)(C)C)Cc1cccc2ccccc12,inactive,26.6 µM (active),13.3 µM (active),inactive,inactive,inactive,inactive,inactive,–,–
CCCCCCCCCCCCCC[P+](CCCC)(CCCC)CCCC (tested in a mixture with another compound),8.69 µM (active),30.8 µM (active),30.8 µM (active),–,31.1 µM (active),–,inactive,–,–,–
O=C1C=CC(=O)N1,70.4 µM (active),55.9 µM (active),62.8 µM (active),–,–,inactive,inactive,inactive,–,–
CCCCCCCCCCCCc1ccc(O)cc1,68.6 µM (active),54.5 µM (active),30.6 µM (active),–,49 µM (active),–,–,–,–,–
CCCN(CCC)c1c([N+](=O)[O-])cc(C(F)(F)F)c(N)c1[N+](=O)[O-],60.9 µM (active),34.3 µM (active),21.6 µM (active),–,48.9 µM (active),–,–,inactive,–,–
Oc1ccc2cc(SSc3ccc4cc(O)ccc4c3)ccc2c1,inactive,inactive,–,inactive,inactive,inactive,inactive,inactive,–,–
C=CC(=O)OCCn1c(=O)n(CCOC(=O)C=C)c(=O)n(CCOC(=O)C=C)c1=O,48.6 µM (active),21.7 µM (active),43.3 µM (active),inactive,–,–,inactive,inactive,–,–
OCCN1CCN(CC/C=C2/c3ccccc3Sc3ccc(C(F)(F)F)cc32)CC1,inactive,23.7 µM (active),29.8 µM (active),inactive,–,inactive,inactive,inactive,–,–
NC(=O)N1C(=O)C(C(=O)c2cc(Cl)cs2)c2cc(F)c(Cl)cc21 (configuration not stated),24.3 µM (active),30.6 µM (active),43.3 µM (active),–,inactive,inactive,inactive,inactive,–,–
Cc1cc(N)c(S(=O)(=O)O)cc1Cl,inactive,inactive,inactive,inactive,inactive,inactive,inactive,inactive,–,–
CCCC1O[C@@H]2C[C@H]3[C@@H]4CCC5=CC(=O)C=C[C@]5(C)[C@H]4[C@@H](O)C[C@]3(C)[C@]2(C(=O)CO)O1 (some centres not stated),inactive,inactive,inactive,inactive,inactive,–,inactive,inactive,–,–
OC1(c2ccc(Cl)c(C(F)(F)F)c2)CCN(CCCC(c2ccc(F)cc2)c2ccc(F)cc2)CC1,33.5 µM (active),13.3 µM (active),13.3 µM (active),19 µM (active),19 µM (active),–,inactive,–,–,–
CC(C)(C)C(=O)OCOC(=O)C1N2C(=O)CC2S(=O)(=O)C1(C)C (configuration not stated),inactive,–,inactive,inactive,inactive,inactive,inactive,inactive,–,–
Cc1[nH]nc2c1N=C(c1ccccc1Cl)c1cc([N+](=O)[O-])ccc1N2,27.3 µM (active),–,–,–,4.36 µM (active),–,–,–,–,–
CCC1=C[C@@H]2CN(C1)Cc1c([nH]c3ccccc13)[C@@](C(=O)OC)(c1cc3c(cc1OC)N(C)[C@H]1[C@@](O)(C(=O)OC)[C@H](OC(C)=O)[C@]4(CC)C=CCN5CC[C@]31[C@@H]54)C2,–,–,–,inactive,inactive,inactive,inactive,inactive,inactive,–
C/C=C1/C(=O)C[C@H]2[C@@H]3CCC4=CC(=O)CC[C@]4(C)[C@H]3CC[C@]12C,inactive,–,–,inactive,inactive,–,–,–,–,–
Cc1oc(-c2ccccc2)nc1CCC(=O)c1ccc(CC2SC(=O)NC2=O)cc1 (configuration not stated),–,inactive,–,inactive,inactive,–,inactive,inactive,inactive,–
O=C(Nc1cccc(Cl)c1)OCC#CCCl,61.1 µM (active),54.5 µM (active),–,inactive,inactive,–,inactive,inactive,–,–
CCCCC(CC)CN=C(N)NC(N)=NCCCCCCN=C(N)NC(N)=NCC(CC)CCCC (configuration not stated),23.7 µM (active),–,–,19 µM (active),23.9 µM (active),–,inactive,inactive,–,–
CC(C)n1nc(-c2cc3cc(O)ccc3[nH]2)c2c(N)ncnc21,–,inactive,inactive,–,inactive,–,inactive,inactive,inactive,–
CCCCC(CC)COC(=O)c1ccccc1C(=O)O (configuration not stated),inactive,inactive,–,inactive,inactive,–,–,inactive,–,–
Cc1cc(C2CCCCC2)n(O)c(=O)c1,–,inactive,inactive,inactive,inactive,inactive,–,–,–,3.35 µM (active)
CN(C)c1ccc(C2(c3ccc(N(C)C)cc3)OC(=O)c3cc(N(C)C)ccc32)cc1,inactive,–,inactive,inactive,inactive,inactive,inactive,inactive,–,–
CCCCCCCC[N+](CCCCCCCC)(CCCCCCCC)CCCCCCCC,12.2 µM (active),30.6 µM (active),–,–,43.6 µM (active),–,inactive,inactive,–,–
O=C1c2ccccc2Cc2ccccc21,–,inactive,inactive,inactive,inactive,–,inactive,inactive,inactive,–
